Screening results: PubChem BioAssay, National Center for Advancing Translational Sciences (NCATS)
An excerpt weighted towards active compounds, which were near 13% of everything screened.
HCV inh = inhibitors of hepatitis C virus infection | hit rate 3.4% among 340,000 | AID 651820 | Huh7.5.1 HCVcc-Cre infection, luciferase reporter, 44 h | Potency, µM (top dose mostly 41.8 µM), without a hit: at the highest dose activity change, negative = inhibition, usual class: inhibitors; active = well fitted inhibition curve with a large enough effect; inconclusive = small, poorly fitted or top-dose-only effect, or another doubt; inactive = no such curve, though single readings can be large or run the other way; note: potency is the fitted concentration of half-maximal effect; % is set by controls: 0 for no effect and ±100 for the full control effect
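Compounds are dispensed onto cells plated 4 h earlier at 1,000 per well, with HCVcc-Cre virus (about 0.5 moi) added next. Following 44 h of culture, luminescent signal is measured for 15 sec after 15 min with substrate at room temperature.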
FMDV antiviral = blocks foot and mouth disease virus; FMDV antiviral cell-based qHTS; Potency, µM (highest dose often 57.9 µM), without a hit: at the highest dose activity change, negative = inhibition, actives largely listed as inhibitors; hit rate 1.2% among 410,000; AID 1159524; calls by dose curve; tested in HEK293T cells; note: read-out not given here; potency is the fitted concentration of half-maximal effect; % is set by controls: 0 for no effect and ±100 for the full control effect; nearly all actives have a fitted effect of over 45% in size
Lassa entry inh = inhibitors of Lassa virus binding or cell entry; Potency, µM (top dose mostly 37.9 µM), for inactives: at the top dose activity change, negative = inhibition, hits mostly inhibitors; AID 540256; hit rate 1.2% among 300,000; Lassa virus pseudotype entry inhibition, cell reporter; calls by dose curve; tested in HEK293 cells; note: potency is the fitted concentration of half-maximal effect; % is set by controls: 0 for no effect and ±100 for the full control effect; nearly all actives have a fitted effect of over 50% in size
Cycloheximide cs = counter-screen for Shiga toxin inhibitors: cycloheximide protein synthesis inhibition; max response, %; cell reporter, cycloheximide protein synthesis inhibition counterscreen; hit rate 12% among 300,000; AID 2314; in the data active = max response mostly above about 13%, no sharp cut-off; inactive = mostly below about 14%; note: read at 38.3 µM for the half of the compounds with a filed dose; 0% is about no effect
MARV entry inh = blocks Marburg virus binding to or entry into cells; Marburg virus pseudotyped entry inhibition, cell reporter; Potency, µM (top dose mostly 37.8 µM), without a hit: top-dose activity change, negative = inhibition, most hits filed as inhibitors; hit rate 1.8% among 300,000; calls by dose curve; tested in HEK293 cells; note: potency is the fitted concentration of half-maximal effect; % is set by controls: 0 for no effect and ±100 for the full control effect
Shiga toxin inh = Shiga toxin inhibition; hit rate 9.2% among 290,000; Vero cells, Shiga toxin protein synthesis inhibition reporter; AID 2315; inhibition, % at 38.7 µM; in the data active = inhibition mostly above about 28%, no sharp cut-off; inactive = mostly below about 43%; note: 0% is about no effect
Active calls of the source: *; i = inactive; u = inconclusive; x = no result given; + = active, no number; [ ] = remark or other dose.

SMILES	HCV inh	FMDV antiviral	Lassa entry inh	Cycloheximide cs	MARV entry inh	Shiga toxin inh
Cc1cccc(C(=O)N2CCCC(N3CCN(c4cccc(Cl)c4)CC3)C2)n1 (stereo not drawn)	-20%	-8%	1%	21*	3%	15
CN(C)CCN(C(=O)c1cccs1)c1nc2cc3c(cc2s1)OCCO3	17%	62%	3%	51*	-7%	82
CCOC(=O)C(Cc1ccnc2ccccc12)=NO	u	-30%	-5%[46.1 µM]	x	-4%[46.1 µM]	x
O=C(Nc1cccnc1Cl)c1ccc(Cl)c([N+](=O)[O-])c1	18%	19%	0%	6	-2%	17
CC(=O)Nc1ccc(NC(=O)COc2ccc(Cl)cc2Cl)cc1	-15%	5%	x	26	x	39
CC(=O)c1ccc(NC(=O)COC(=O)c2ccc(F)cc2F)cc1	12%	11%	8%	13*	21%[46.1 µM]	32
O=C(N/N=C/C(Br)=C\c1ccccc1)c1ccco1	-19%	1%	9%[46.1 µM]	46*	u	47*
COc1ccc(Cn2c(=O)[nH]c3cc(C(=O)NC4CCN(Cc5ccccc5)CC4)ccc32)cc1	10µM*	u	-25%	-7	9.2µM*	5
C/C=C/c1ccccc1OCc1ccc(C(=O)OC)o1	-18%	9%	-2%	0	u	30
N#Cc1ccc(-c2ccco2)nc1SCC(=O)c1ccc(Cl)cc1	4.5µM*	-18%	u	-2	u	35
COc1ccc(OC(C)C(=O)N(C)Cc2nc(-c3ccc(C)cc3)no2)cc1 (stereo not drawn)	14µM*	u	x	7	-1%[46.1 µM]	-7
O=C(c1ccco1)N1CCN(C(=O)c2ccc(-c3ccc([N+](=O)[O-])cc3)o2)CC1	u	-24%	u	x	u	x
CC1Cc2ccccc2N1C(=O)c1ccc(Br)o1 (stereo not drawn)	-3%	68%	x	x	x	x
COc1ccc(OC)c(C(=O)c2coc3ccc(OCC(=O)O)cc23)c1	-6%	-16%	11%	-5	-16%	-1
CC1(C)OC(C)(C)/C(=C\c2ccccc2[N+](=O)[O-])C1=O	16%	u	x	-1	x	1
CCC(C)n1c(=O)c(C(=O)Nc2ccccc2S(N)(=O)=O)c(O)c2ccccc21 (stereo not drawn)	u	-18%	u	1	u	8
CN(C)C(=S)N=Nc1[nH]c2ccccc2c1O	u	49%	x	39*	x	66*
Fc1ccc(NC(=S)NCc2cccnc2)cc1	11%	56%	-3%	-1	0%[46.1 µM]	-3
COc1ccc(-c2csc(NNC3=NCCCCC3)n2)cc1	u	-14%	3%	29*	u	26*
Cc1n[nH]c(=S)n1/N=C/c1ccc(OCc2ccc(Cl)cc2Cl)cc1	13%	20%	u	39*	u	79*
CCOc1ccc(NC(=O)c2ccccc2O)cc1	-16%	-37%	u	12*	u	11
COc1nc(-c2ccccc2)ccc1-c1noc(-c2cccs2)n1	-4%	66%	-6%	x	-18%	x
CC(=O)c1ccc(OCc2cc(C(=O)NCCn3nc(C)cc3C)no2)cc1	21%	47%	-25%	81*	18%	63*
Cc1cc(C(=O)OCC(=O)Nc2cc(S(=O)(=O)N(C)C)ccc2C)c2ccccc2n1	20%	16µM*	6%	-2	-17%	-15
C/C(CC(=O)Nc1ccccn1)=N\NC(=O)c1cnccn1	21%	11%	x	44*	x	79*
SMILES	HCV inh	FMDV antiviral	Lassa entry inh	Cycloheximide cs	MARV entry inh	Shiga toxin inh
CN(C)Cc1c(O)ccc2occ(C(=O)c3ccc(F)cc3)c12	16%	8%	-19%[46.1 µM]	3	u	6
O=C(NCCc1ccc(C(F)(F)F)cc1)C1CCC(=O)N(CCCN2CCCC2=O)C1 (stereo not drawn)	6%	4%	x	12*	x	18
COc1cccc(CNc2nc3ccccc3n2CCN2CCCCC2)c1OC	-4%	-23%	u	-1	11µM*	4
C/C(=N\NC(=O)c1ccc2c(c1)OCO2)c1ccc2c(c1)OCO2	-15%	6%	u	35*	16%[46.1 µM]	62*
O=C(NCCNC(=O)c1ccccc1Br)c1ccccc1Br	-2%	3%	x	1	x	-6
Cc1c(NCc2ccncc2)cccc1C(=O)O	16%	-1%	9%	6	-4%	-3
